From PubChem BioAssay come the findings set out here.

The list shows a part of the results. Inconclusive results are not listed. The source made the active and inactive calls.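 Rule for the calls, unless noted: active = thallium flux slope beyond 3 SD from same-plate DMSO control mean in most replicates, usually higher, sometimes lower; inconclusive = repeat tests gave conflicting results; inactive = no significant difference from controls in most replicates.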

Sequence of Solute carrier family 12 member 5 (Homo sapiens) (Q9H2X9 whole entry, looked up): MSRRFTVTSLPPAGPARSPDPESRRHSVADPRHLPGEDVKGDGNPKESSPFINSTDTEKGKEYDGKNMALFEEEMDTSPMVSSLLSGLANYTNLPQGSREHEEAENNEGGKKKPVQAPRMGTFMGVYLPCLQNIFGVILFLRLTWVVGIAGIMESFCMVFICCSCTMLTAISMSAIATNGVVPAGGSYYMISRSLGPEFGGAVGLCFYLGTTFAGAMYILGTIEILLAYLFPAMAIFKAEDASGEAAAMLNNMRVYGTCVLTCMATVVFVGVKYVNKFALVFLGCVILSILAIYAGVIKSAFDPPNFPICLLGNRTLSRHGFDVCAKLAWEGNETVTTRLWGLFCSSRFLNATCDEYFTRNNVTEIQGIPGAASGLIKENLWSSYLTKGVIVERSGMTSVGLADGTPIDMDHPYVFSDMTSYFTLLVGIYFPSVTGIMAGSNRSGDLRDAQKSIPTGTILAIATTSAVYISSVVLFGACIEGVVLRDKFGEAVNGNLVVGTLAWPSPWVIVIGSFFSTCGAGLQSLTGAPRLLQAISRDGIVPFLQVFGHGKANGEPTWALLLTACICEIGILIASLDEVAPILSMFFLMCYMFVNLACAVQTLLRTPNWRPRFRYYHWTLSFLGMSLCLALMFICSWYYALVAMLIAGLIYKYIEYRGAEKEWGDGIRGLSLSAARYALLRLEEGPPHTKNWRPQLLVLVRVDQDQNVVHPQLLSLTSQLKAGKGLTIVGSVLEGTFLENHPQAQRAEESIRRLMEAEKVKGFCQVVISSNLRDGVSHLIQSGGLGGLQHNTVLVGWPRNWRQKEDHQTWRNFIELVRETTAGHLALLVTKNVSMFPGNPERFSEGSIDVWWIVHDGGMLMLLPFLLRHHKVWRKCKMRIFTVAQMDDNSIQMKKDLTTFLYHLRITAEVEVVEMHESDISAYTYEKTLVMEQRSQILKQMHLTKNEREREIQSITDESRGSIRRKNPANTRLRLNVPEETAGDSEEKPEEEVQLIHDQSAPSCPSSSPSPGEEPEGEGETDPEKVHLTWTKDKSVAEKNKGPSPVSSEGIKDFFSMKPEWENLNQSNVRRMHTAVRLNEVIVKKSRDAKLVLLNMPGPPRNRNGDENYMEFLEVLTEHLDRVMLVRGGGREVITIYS

The first experiment has as its target Solute carrier family 12 member 5 (Homo sapiens) (UniProt Q9H2X9). The experiment can be described thus: retest of KCC2 transport modulation, ouabain-free – cell-based, HEK293 KCC2, thallium flux, FluoZin2, secondary assay 2, confirmation (AID 1715;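 active = thallium flux slope more than 3 SD above or below the plate's solvent-only control mean, mostly below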;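 note: raw slope with 0.1% DMSO as baseline and bumetanide as block control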). Particulars: HEK293-KCC2, thallium flux FluoZin2 fluorescence; at 10 µM; actives lie on both sides; F/F0 rise rate, 10–20 s post-thallium.
Take `Cc1cc(C(=O)NNC(=S)Nc2ccccc2C)cs1`: the normalized thallium flux is 0.0323 (inactive). On the same count and under the same terms, next, `O=C(N/N=C/c1ccc(Br)o1)c1cncc(Br)c1`: 0.0307 (inactive).

Take `O=C(Cc1csc(Nc2nc(=S)[nH]c3ccccc23)n1)NCCCN1CCN(c2cccc(Cl)c2)CC1`: the normalized thallium flux was 0.0374 (inactive). The same measure, in the same setting: next, `COc1cc(OC)cc(C(=O)NCCSCc2ccco2)c1`: 0.0289 (inactive); `O=C(CNCc1cccs1)Nc1cc(S(=O)(=O)N2CCCC2)ccc1Cl`: 0.0229 (active); `Oc1c(Cl)cc(Cl)c(Cl)c1Cc1c(O)c(Cl)cc(Cl)c1Cl`: 0.0364 (inactive). The same measure, in the same setting: the same measure for `Cc1ccccc1NC(=S)NNC(=O)c1cccc(Br)c1`: 0.0325 (inactive); for `Cn1c(CCCOc2ccc(Cl)cc2Cl)n[nH]c1=S`: 0.0217 (active).

For `CC1CCCCN1S(=O)(=O)c1ccc(C(=O)Nc2nnc(-c3cccs3)o2)cc1` (stereo not drawn), the normalized thallium flux was 0.033 (inactive). As for `COc1cccc2sc(Nc3nc(C)c(C(C)=O)s3)nc12`, the normalized thallium flux is 0.0359 (inactive).

On to `COc1ccccc1N1CCN(C(=O)CSc2ncnc3c2cnn3-c2ccc(C)c(C)c2)CC1`, for which the normalized thallium flux is 0.029 (inactive).

As to `O=C(NNC(=S)NC(=O)c1cn(-c2ccccc2)nc1-c1ccccc1)c1ccncc1`, the normalized thallium flux is 0.0344 (inactive). Same read-out and setting: next, `COc1ccccc1-n1cnc2cc(NS(=O)(=O)c3ccccc3)ccc21`: 0.0252 (active); `Cc1ccc(-n2ncc3c(Nc4cccc(C(=O)O)c4)ncnc32)cc1`: 0.0319 (inactive). With `Cc1ccc(OCC(=O)N2CCN(C(=O)c3cccnc3)CC2)cc1`, the normalized thallium flux was 0.0326 (inactive).

As to `Cc1ccc(N=Cc2c(O)n(-c3nccs3)c(=O)c3ccccc23)c(C)c1`, the normalized thallium flux was 0.0195 (active). `Cc1cccc(-n2c(SCC(N)=O)nc3c(c2=O)C2(CCCCC2)Cc2ccccc2-3)c1`: the normalized thallium flux is 0.032 (inactive). Same read-out and setting: next, `O=c1c2ccccc2[nH]c(=S)n1CCN1CCC(=C(c2ccc(F)cc2)c2ccc(F)cc2)CC1`: 0.0294 (inactive). On the same count and under the same terms, the same measure for `O=C(C1CCN(c2nnc(-n3cccc3)s2)CC1)N1CCc2ccccc2C1`: 0.0245 (active); for `O=C(Oc1c(-c2ccco2)oc2ccccc2c1=O)c1cccnc1`: 0.0399 (inactive). With `COCCn1c(C)cc(C(=O)CSc2ncnc3sc4c(c23)CCC4)c1C`, the normalized thallium flux was 0.0342 (inactive). On to `CCCCC(CC)CNC(=O)C(=O)C1C(=O)Nc2ccccc21` (stereo not drawn), for which the normalized thallium flux is 0.0322 (inactive).

System in a further experiment: not listed separately
The experiment can be described thus: compound effects on native HEK Tl+ uptake – HEK cells, counterscreen 1, counter-screen for KCC2 modulator project, confirmation (AID 1716;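 active = thallium flux rate significantly above the same plate's solvent-only control wells, beyond their mean plus 3 SD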). Conditions: HEK293 parental cells, thallium flux FluoZin2, ouabain; at 10 µM; baseline-ratio fluorescence slope, 10–20 s after thallium.
With `O=C(N/N=C/c1ccc(Br)o1)c1cncc(Br)c1`, the thallium flux rate (normalised fluorescence) is 0.0124 (active). On the same count and under the same terms, next, `O=S(=O)(c1cccc(S(=O)(=O)N2CCC(n3nnc4ccccc43)CC2)c1)N1CCCCC1`: 0.00751 (inactive); `COC(=O)c1sc(NC(=S)NC(=O)c2ccc(C)cc2)nc1C`: 0.0618 (active). The same measure, in the same setting: the same measure for `COc1cccc(NC(=S)NC(=O)c2c(Cl)c(C)nn2C)c1`: 0.0727 (active). Still for that read-out and setting: next, `CS(=O)(=O)N(CC(=O)N1CCN(c2ccc(F)cc2)CC1)C1CCCCC1`: 0.00762 (inactive); `O=C(NNC(=S)NC(=O)c1cn(-c2ccccc2)nc1-c1ccccc1)c1ccncc1`: 0.0141 (active); `CCCCn1c(SCC(=O)NCC2CCCO2)nc2ccc(N3CCOCC3)cc2c1=O` (stereo not drawn): 0.0094 (active).

In the case of `COc1ccccc1-n1cnc2cc(NS(=O)(=O)c3ccccc3)ccc21`, the thallium flux rate (normalised fluorescence) is 0.0068 (inactive). The same measure, in the same setting: the same measure for `Cc1ccc(C)c(NC(=S)NNC(=S)Nc2ccc(C(C)C)cc2)c1`: 0.0112 (active); for `O=C(Nc1ccc2oc(-c3ccccc3F)nc2c1)c1ccco1`: 0.00696 (inactive); for `Cc1cc(C)c2cc(CN(Cc3cccs3)Cc3nnnn3CC3CCCO3)c(=O)[nH]c2c1` (stereo not drawn): 0.00572 (active). On to `Cc1cccc(-n2c(SCC(N)=O)nc3c(c2=O)C2(CCCCC2)Cc2ccccc2-3)c1`, for which the thallium flux rate (normalised fluorescence) is 0.0115 (active). Still for that read-out and setting: the same measure for `O=c1c2ccccc2[nH]c(=S)n1CCN1CCC(=C(c2ccc(F)cc2)c2ccc(F)cc2)CC1`: 0.00955 (active); for `O=C(Nc1ccn(Cc2ccccc2)n1)c1cccc(F)c1`: 0.00698 (inactive); for `COc1ccc(Cl)cc1C(=O)NNC(=S)NC(=O)/C=C/c1ccco1`: 0.0367 (active). With `O=C(C1CCN(c2nnc(-n3cccc3)s2)CC1)N1CCc2ccccc2C1`, the thallium flux rate (normalised fluorescence) is 0.00773 (inactive). On to `Fc1ccc(COc2cccc(-c3n[nH]c(=S)o3)c2)cc1`, for which the thallium flux rate (normalised fluorescence) is 0.0348 (active). The same measure, in the same setting: the same measure for `Cc1c(C(=O)NC(=S)NCc2cccnc2)oc2ccccc12`: 0.028 (active); for `O=C(CSc1ccc(-c2cccs2)nn1)Nc1ccccc1F`: 0.00368 (inactive). Still for that read-out and setting: the same measure for `O=C(c1cc(-c2ccc(O)cc2)on1)N1CCCc2ccccc21`: 0.00346 (inactive).

Another experiment concerns the target Solute carrier family 12 member 5 (Homo sapiens) (UniProt Q9H2X9). The experiment is described as follows: modulation of KCC2 thallium flux in HEK cells – cell-based, ouabain, retest, confirmation (AID 1717).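 Note: slope of initial-normalized fluorescence between seconds 10 and 20 after thallium.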 Conditions: HEK293-KCC2, thallium flux FluoZin2 fluorescence, at 10 µM, bidirectional: low = inhibitor, high = activator.
In the case of `Cc1cc(C(=O)NNC(=S)Nc2ccccc2C)cs1`, the raw Tl+ flux slope (below DMSO = inhibition, above = activation) is 0.0239 (inactive). Turning to `O=C(Cc1csc(Nc2nc(=S)[nH]c3ccccc23)n1)NCCCN1CCN(c2cccc(Cl)c2)CC1`, the raw Tl+ flux slope (below DMSO = inhibition, above = activation) was 0.0417 (active). The same measure, in the same setting: next, `COc1cc(OC)cc(C(=O)NCCSCc2ccco2)c1`: 0.0187 (inactive); `O=S(=O)(c1cccc(S(=O)(=O)N2CCC(n3nnc4ccccc43)CC2)c1)N1CCCCC1`: 0.0174 (active).

With `COC(=O)c1sc(NC(=S)NC(=O)c2ccc(C)cc2)nc1C`, the raw Tl+ flux slope (below DMSO = inhibition, above = activation) was 0.0617 (active). On the same count and under the same terms, the same measure for `O=C(CNCc1cccs1)Nc1cc(S(=O)(=O)N2CCCC2)ccc1Cl`: 0.0155 (active); for `CC1Cc2ccccc2N1C(=O)CSc1nc2ccccc2o1` (stereo not drawn): 0.0143 (active); for `Cc1ccccc1NC(=S)NNC(=O)c1cccc(Br)c1`: 0.0311 (active).

With `COc1cccc(NC(=S)NC(=O)c2c(Cl)c(C)nn2C)c1`, the raw Tl+ flux slope (below DMSO = inhibition, above = activation) is 0.066 (active).

Turning to `Cn1c(CCCOc2ccc(Cl)cc2Cl)n[nH]c1=S`, the raw Tl+ flux slope (below DMSO = inhibition, above = activation) is 0.0131 (active). Regarding `CC1CCCCN1S(=O)(=O)c1ccc(C(=O)Nc2nnc(-c3cccs3)o2)cc1` (stereo not drawn), the raw Tl+ flux slope (below DMSO = inhibition, above = activation) was 0.0294 (active). Turning to `CCCCn1c(=S)[nH]c2ncccc2c1=O`, the raw Tl+ flux slope (below DMSO = inhibition, above = activation) is 0.0884 (active). In the case of `COc1cccc2sc(Nc3nc(C)c(C(C)=O)s3)nc12`, the raw Tl+ flux slope (below DMSO = inhibition, above = activation) was 0.0215 (inactive).

As for `COc1ccccc1N1CCN(C(=O)CSc2ncnc3c2cnn3-c2ccc(C)c(C)c2)CC1`, the raw Tl+ flux slope (below DMSO = inhibition, above = activation) was 0.0176 (inactive).

Consider `CS(=O)(=O)N(CC(=O)N1CCN(c2ccc(F)cc2)CC1)C1CCCCC1`, for which the raw Tl+ flux slope (below DMSO = inhibition, above = activation) is 0.0176 (active). Same read-out and setting: the same measure for `CCCCn1c(SCC(=O)NCC2CCCO2)nc2ccc(N3CCOCC3)cc2c1=O` (stereo not drawn): 0.0187 (active); for `Cc1ccc(-n2ncc3c(Nc4cccc(C(=O)O)c4)ncnc32)cc1`: 0.0185 (inactive). On the same count and under the same terms, the same measure for `Cn1c(C(=O)NCCc2ccsc2)cc2c(=O)n(C)c3ccccc3c21`: 0.0126 (active); for `Cc1ccc(C)c(NC(=S)NNC(=S)Nc2ccc(C(C)C)cc2)c1`: 0.0152 (active). On to `Cc1ccc(OCC(=O)N2CCN(C(=O)c3cccnc3)CC2)cc1`, for which the raw Tl+ flux slope (below DMSO = inhibition, above = activation) was 0.0189 (inactive). Take `O=C(Nc1ccc2oc(-c3ccccc3F)nc2c1)c1ccco1`: the raw Tl+ flux slope (below DMSO = inhibition, above = activation) was 0.0137 (inactive). Still for that read-out and setting: next, `Cc1cc(C)c2cc(CN(Cc3cccs3)Cc3nnnn3CC3CCCO3)c(=O)[nH]c2c1` (stereo not drawn): 0.0137 (active); `Cc1ccc(N=Cc2c(O)n(-c3nccs3)c(=O)c3ccccc23)c(C)c1`: 0.0222 (active); `O=C(Nc1ccn(Cc2ccccc2)n1)c1cccc(F)c1`: 0.017 (active). The same measure, in the same setting: next, `COc1ccc(Cl)cc1C(=O)NNC(=S)NC(=O)/C=C/c1ccco1`: 0.0379 (active).

`Fc1ccc(COc2cccc(-c3n[nH]c(=S)o3)c2)cc1`: the raw Tl+ flux slope (below DMSO = inhibition, above = activation) is 0.042 (active). The same measure, in the same setting: the same measure for `O=C(Oc1c(-c2ccco2)oc2ccccc2c1=O)c1cccnc1`: 0.0573 (active); for `Cc1c(C(=O)NC(=S)NCc2cccnc2)oc2ccccc12`: 0.0308 (active); for `O=C(CSc1ccc(-c2cccs2)nn1)Nc1ccccc1F`: 0.017 (active).

With `O=C(c1cc(-c2ccc(O)cc2)on1)N1CCCc2ccccc21`, the raw Tl+ flux slope (below DMSO = inhibition, above = activation) was 0.0175 (active). Still for that read-out and setting: next, `CCCCC(CC)CNC(=O)C(=O)C1C(=O)Nc2ccccc21` (stereo not drawn): 0.0309 (active).
